Laboratory results published in PubChem BioAssay (Tox21).
Several values for one entry are separate records, joined by “and”; a condition that tells them apart may be missing. Identical values can stand only once. Results filed as inconclusive are left out. A call without a number means that no potency is given here. Activity calls are given as the source filed them. Calls follow the shape of the dose curve; as a rule, active = well fitted activation curve with a large enough effect in the signal ratio in the repeat runs (not every such curve was filed as active); inconclusive = weak or mixed curves; inactive = flat fitted curve, though single readings scatter; the % refers to the signal ratio.

Test: qHTS assay to identify small molecule agonists of H2AX (AID 1224845)
Conditions: CHO-K1 phospho-H2AX Ser139 HTRF, 3 h; series mostly up to 154 µM
From the text: National Center for Advancing Translational Sciences [NCATS]
NIH Chemical Genomics Center [NCGC]
U.S. Environmental Protection Agency [EPA]
National Institutes of Environmental Health Sciences [NIEHS]
National Toxicology Program [NTP]
U.S. Food and Drug Administration [FDA]
HTRF phospho-H2AX (Ser139) assay (Cisbio Bioassays, US) enables the quantitative detection of the histone variant H2AX when phosphorylated on serine 139. When double-stranded DNA breaks, either by ionizing radiation or endogenous physiological processes, H2AX becomes phosphorylated at Ser139. This phospho-Ser139 serves as a sensitive biomarker for the detection of such breaks, localizing the site of DNA repair. So, HTRF phospho-H2AX Ser139 is a pertinent assay to study genome stability, the cell cycle, DNA repair, and it serves as a biomarker for cancer, and to understand aging. Wild type CHO-K1 cells were used to identify the inducers of Phospho-H2AX Ser 139 from the Tox21 10K compound collections.
Tox21 Assay Protocol Summary:
The CHO-K1 cells suspended in culture medium containing 10% FBS were dispensed at 1000 cells/ 3 ul/well in 1536-well white wall/solid bottom plates (Greiner Bio-One North America, NC) using a Multidrop Combi (Thermo Fisher Scientific Inc., Waltham, MA). After the assay plates were incubated at 37C overnight, 23 nl of compounds at 15 concentrations (from 5-48 columns) or positive control (from 1 to 4 columns) were transferred to the assay plates using a Pintool station (Wako, San Diego, CA) into each well resulting in a final DMSO concentration of 0.76%. After 3hr incubation at 37C, 1 uL/well Supplemented Lysis buffer (diluted 100 fold blocking reagent in lysis buffer) (HTRF Phospho-H2A.X (S139) Assay kit from Cisbio US Inc., Bedford, MA) was added using a Flying Reagent Dispenser (FRD) (Aurora Discovery, CA). After 10sec spin at 1000 rpm in a plate centrifuge, the assay plates were incubated at room temperature for 30 min. Then followed by the addition of 1 uL/well detection buffer (containing a mixture of two antibodies, one labeled with cryptate, Anti pH2AX (S139)-K and another labeled with d2, Anti H2AX-d2) using FRD. After incubation at room temperature for 24 hr, the time resolved fluorescence at excitation 320 nm and emissions at 665 nm and 620 nm was measured using an Envision plate reader (PerkinElmer, Waltham, MA).
Potency is read from the fitted curve at half-maximal effect.

Compound	Potency
Cc1cccc2ccccc12	inactive
CN/C(=C\[N+](=O)[O-])NCCSCc1ccc(CN(C)C)o1	inactive
COCCOCCOC	inactive
CCCCNC(=O)NS(=O)(=O)c1ccc(N)cc1	inactive
Cc1cccc(C)c1O	inactive
NC(=O)N/N=C/c1ccc([N+](=O)[O-])o1	inactive
COc1ccc(O)cc1	86.5 µM (active) and 89.8 µM (active) and 49.2 µM (active)
CCOC(=O)C(C)(C)Oc1ccc(Cl)cc1	inactive
COC1=CC(=O)C[C@@H](C)[C@]12Oc1c(Cl)c(OC)cc(OC)c1C2=O	inactive
COc1ccccc1O	inactive
OC[C@@H](O)[C@@H](O)[C@H](O)[C@H](O)CO	inactive
CC1=C(/C=C/C(C)=C/C=C/C(C)=C/C(=O)O)C(C)(C)CCC1	inactive
CCCCCCCCCCCCCC(=O)OC(C)C	inactive
CC(=O)Oc1ccccc1C(=O)O	inactive
CC(C)=CCC/C(C)=C/CO	inactive
NC(=O)NO	inactive
O=C(O)CN(CC(=O)O)CC(=O)O	inactive
COCC(C)N (stereo not given)	inactive
CCCCCCCCCCCCCCCCCC(=O)OCC(O)CO (stereo not given)	inactive
N[C@@H](Cc1c[nH]c2ccc(O)cc12)C(=O)O	inactive

Compound	Potency
COc1cc(O)c(C(=O)c2ccccc2)cc1S(=O)(=O)O	inactive
COC(=O)C1CCC(C(=O)OC)CC1 (stereo not given)	inactive
CC(=O)/C=C/C1=C(C)CCCC1(C)C	inactive
C=CCOC(=O)CC(C)C	inactive
Cc1c(N(C)C)c(=O)n(-c2ccccc2)n1C	inactive
O=C1CCCCCN1	inactive
C=C(C)C(N)=O	inactive
COC(=O)c1ccc(O)cc1	inactive
CCCCOC(=O)CCCCCCCCC(=O)OCCCC	inactive
CN(C)Cc1cc(CN(C)C)c(O)c(CN(C)C)c1	inactive
CCCCOCCOCCOC(C)=O	inactive
COc1ccccc1NC(=O)CC(C)=O	inactive
NC(=O)N1c2ccccc2C=Cc2ccccc21	inactive
NCCNc1cccc2ccccc12	inactive
C1CNCCN1	inactive
Nc1cccc(N)c1	inactive
CCCCCCCC(=O)OCC(O)CO (stereo not given)	inactive
CCn1cc(C(=O)O)c(=O)c2ccc(C)nc21	inactive
CCOCCO	inactive
CCCCCCCCOc1ccc(C(=O)c2ccccc2)c(O)c1	inactive
